Screening results from PubChem BioAssay.
In the library only some 9.5% were active in any assay of this set; here they are far more common.
NS1 inh = inhibitors of influenza NS1 protein function; Potency, µM (top dose mostly 46.1 µM), for inactives: at the top dose activity, positive = more growth; actives 0.4% (n = 270,000); note: actives are rising curves; nearly all actives have a fitted effect of over 50% in size
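Read-out: OD600 growth recovery of NS1-expressing budding yeast. Cells grown overnight at 30C in -URA glucose medium, washed, resuspended and diluted 1:100 in 2% galactose assay medium, pH 6.0. Same strain lacking NS1 served as positive control.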
SARS PLP yeast = blocks SARS-CoV papain-like protease in a yeast assay. S. cerevisiae expressing SARS-CoV PLpro, growth rescue. Potency, µM (doses to about 32.9 µM), inactives show at the top dose activity, positive = growth rescue, actives largely listed as activators. actives 0.19% (n = 330,000); note: 0% is about no effect; nearly all actives have a fitted effect of over 55% in size
Pf growth 48h = P. falciparum growth inhibition at 48 hours (one generation). Potency, µM (series often up to 28.7 µM), inactives show at the top dose activity change, negative = inhibition, hits mostly inhibitors. P. falciparum luciferase growth in erythrocytes, 48 h. actives 5.9% (n = 310,000); active = well fitted inhibition curve with a large enough effect; inconclusive = small, poorly fitted or top-dose-only effect, or another doubt; inactive = no such curve, though single readings can be large or run the other way; note: % is set by controls: 0 for no effect and ±100 for the full control effect
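Growth was read as firefly luciferase luminescence after a 48 h, 37 C, 5% CO2 exposure of compounds to reporter-bearing P. falciparum cultures (0.1% parasitemia, 2% hematocrit final) in Albumax-supplemented RPMI 1640.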
Pf growth 96h = P. falciparum growth inhibition at 96 hour, primary screen for plastid delayed-death inhibitors; P. falciparum luciferase reporter growth, 96 h; Potency, µM (doses to about 28.7 µM), for inactives: at the highest dose activity change, negative = inhibition, actives largely listed as inhibitors; actives 6.9% (n = 320,000); AID 504834; active = well fitted inhibition curve with a large enough effect; inconclusive = small, poorly fitted or top-dose-only effect, or another doubt; inactive = no such curve, though single readings can be large or run the other way; note: % is set by controls: 0 for no effect and ±100 for the full control effect
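Plates of compound plus infected erythrocytes (2% hematocrit, 0.05% parasitemia final) incubate 96 hours, 37 C, 5% CO2. Detection reagent added; reduced luminescence from the parasites' luciferase reporter flags inhibition.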
RE007 growth inh = less growth of the S. pombe RE007 Vpr strain. S. pombe RE007 Vpr strain, BacTiter-Glo ATP luminescence, 24 h. Potency, µM (titrated, usually from 92.2 µM), without a hit: at the top dose activity change, negative = less growth, hits mostly inhibitors. actives 0.21% (n = 360,000). AID 651644; active = well fitted falling curve with a large enough effect; inconclusive = small, poorly fitted or top-dose-only effect; inactive = no such curve, though single readings can be large or run the other way; note: % is set by controls: 0 for no effect and ±100 for the full control effect; nearly all actives have a fitted effect of over 50% in size
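Fission yeast strain RE007, carrying one chromosomally integrated HIV-1 vpr copy, was seeded at OD 0.01 in PMG+AL medium with 23 nL pinned compound. After 24 h at 30 °C and 99% humidity, viability was read by BacTiter-Glo luminescence.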
Starred values were filed as active, the others as inactive; ? = inconclusive; · = no result given; [ ] = dose if it differs, or a comment. Unless noted, calls come from the whole dose curve. Potency is the fitted concentration of half-maximal effect.

SMILES	NS1 inh	SARS PLP yeast	Pf growth 48h	Pf growth 96h	RE007 growth inh
CCCC[N+]12CCC(CC1)C(Cc1ccccc1)C2 (configuration not stated)	0%	0%	?	?	-21%
Cc1ccc(C(=O)N[C@@H](C)CN2C3=NC[C@@H](Cc4ccccc4)N3C[C@H]2Cc2ccc(O)cc2)cc1Br	3%	0%	5.2µM*	2.9µM*	9%
O=C(/C=C/c1ccccc1)OCc1ccccc1	·	·	15%	22%	·
COc1ccc(-c2nnc3sc(-c4cccs4)nn23)cc1OC	-7%	0%	-9%	12µM*	-1%
O=C(Nc1ccc(OC(F)(F)F)cc1)Nc1cccnc1	1%	-2%	?	10µM*	6%
CC1CCc2cc(F)ccc2N1S(=O)(=O)c1ccc(F)cc1 (configuration not stated)	-18%	8.9µM*	-9%	?	-2%
CCn1c(SCC(=O)N(C)CC(=O)Nc2ccc(F)c(F)c2F)nnc1-c1ccco1	3%	-1%	21%	-11%	-5%
CN(C)c1cc2c(cc1NC(=O)c1ccccc1Cl)n(C)c(=O)n2C	-45%	18%	?	?	-3%
COC(=O)c1ccc(C(=O)OC)c(NC(=O)CN(c2ccccc2)S(=O)(=O)N(C)C)c1	-17%	1%	?	0%	0%
COc1ccc(CCNc2nc(-c3ccncc3)cs2)cc1OC	-33%	-5%	-16%	?	-8%
COC(=O)C1=C(c2ccc(F)cc2OCc2ccccc2)C[C@@H]2CC[C@H]1N2C(=O)N1CCCCC1	·	2%	?	?	-7%
O=C(CSc1ccccc1)Nc1ccc2c(c1)OCO2	-14%	0%	169%	-20%	-17%
O=C(CCc1cccc(Cl)c1)N1CCCC(Nc2ccccc2)C1 (configuration not stated)	-29%	-5%	-7%	-29%	-5%
COc1ccc(C(C(=O)NC2CCCCC2)N(C(=O)c2ccco2)c2ccc(-n3cnnn3)c(C)c2)cc1 (configuration not stated)	·	·	·	·	2%
CC(C)CC(=O)N1CCN(c2ccc(NC(=O)c3ccco3)cc2)CC1	-23%	1%	?	9.3µM*	7%
O=C(Nc1ccccc1C(=O)N1CCCC1)c1ncoc1-c1cccc(Cl)c1	-14%	-15%	14%	?	-1%
CCCC(O)(c1ccc(Br)cc1)C(CN1CCOCC1)c1ccc(Cl)cc1 (configuration not stated)	4%	-1%	2.3µM*	39%	8%
CC(=O)N1CCCC(C)(C(=O)Nc2cccc(OC(C)C)c2)C1 (configuration not stated)	·	·	·	·	6%
O=C(COc1ccc2c(-c3ccccc3)cc(=O)oc2c1)Nc1ccc(CCO)cc1	2%	13%	29%	30%	-5%
Cc1ccc(NC(=O)CSc2n[nH]c(-c3ccncc3)n2)cc1C	-4%	-3%	12µM*	-23%	-2%
O=C(c1ccc([N+](=O)[O-])s1)N1CCN(c2ccc(C(F)(F)F)cn2)CC1	?	-16%	?	3.3µM*	-2%
Cc1c(C(=O)NC(C)c2ccccc2)c(-c2ccccc2)nn1-c1ccccc1 (configuration not stated)	2%	-11%	10µM*	?	0%
COc1ccc(C)cc1NC(=O)C1CCCN1C(=O)OCc1ccccc1 (configuration not stated)	-12%	0%	10µM*	?	-1%
CCn1c(O)c(/C=C2\C=Nc3ccccc32)sc1=O	5%	-8%	82%	7.4µM*	-10%
COC(=O)C1=C(c2ccc(Cl)c(C(F)(F)F)c2)C[C@@H]2CC[C@H]1N2C(=O)NCc1ccco1	·	-6%	?	8.3µM*	-5%
CCN(CC)CCNC(=O)c1ccc(NC(=O)c2ccccc2-c2ccc(C(F)(F)F)cc2)cc1	10%	-3%	13µM*	9.3µM*	2%
CCOCCCN(Cc1ccco1)S(=O)(=O)c1csc(C(N)=O)c1	-8%	7%	20%	13µM*	4%
CC(C)C(NC(=O)C(c1ccccc1)c1ccccc1)c1nc2ccccc2[nH]1 (configuration not stated)	2%	-1%	9.3µM*	·	-7%
